PubChem BioAssay AID1159580 (chemical genetic matrix, 2015)
Several values for one entry are separate records, joined by “and”; a condition that tells them apart may be missing. Equal entries are not always repeated. About 2,000 (36%) of roughly 5,500 compounds were called active. Not shown: some 18% with an inconclusive outcome. Cut-off read from the data, not from the text of the source: active = normalized growth mostly below about 0.91 (no sharp cut-off); inconclusive = no clear call, values can overlap the other calls; inactive = mostly above about 0.92. The list shows a part of the results.

Assay: chemical genetic growth profiling, strain panel (AID 1159580);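 note: tested at 20 µM; growth read once vehicle control cultures reached saturation at 30 °C; 1 = growth at the plate median or of vehicle wells; lower values mean less growth of the strain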
Settings: growth OD
[1] = S. cerevisiae deletion strains, locus YBR229C, strain ROT2, stronger effect = lower value
[2] = S. cerevisiae deletion strains, locus YCL061C, strain MRC1, stronger effect = lower value
[3] = S. cerevisiae deletion strains, locus YDL101C, strain DUN1, stronger effect = lower value
[4] = S. cerevisiae deletion strains, locus YDL134C, strain PPH21, stronger effect = lower value
[5] = S. cerevisiae deletion strains, locus YDR150W, strain NUM1, stronger effect = lower value
[6] = S. cerevisiae deletion strains, locus YEL061C, strain CIN8, stronger effect = lower value
[7] = S. cerevisiae deletion strains, locus YGR078C, strain PAC10, stronger effect = lower value
[8] = S. cerevisiae deletion strains, locus YHR030C, strain SLT2, stronger effect = lower value
[9] = S. cerevisiae deletion strains, locus YHR087W, strain rtc3, stronger effect = lower value
[10] = S. cerevisiae deletion strains, locus YJR043C, strain POL32, stronger effect = lower value
[11] = S. cerevisiae deletion strains, locus YJR075W, strain HOC1, stronger effect = lower value
[12] = S. cerevisiae deletion strains, locus YLR039C, strain RIC1, stronger effect = lower value
[13] = S. cerevisiae deletion strains, locus YLR058C, strain SHM2 (second series), stronger effect = lower value
[14] = S. cerevisiae deletion strains, locus YLR085C, strain ARP6, stronger effect = lower value
[15] = S. cerevisiae deletion strains, locus YLR262C, strain YPT6, stronger effect = lower value
[16] = S. cerevisiae deletion strains, locus YML094W, strain GIM5, stronger effect = lower value
[17] = S. cerevisiae deletion strains, locus YMR219W, strain ESC1, stronger effect = lower value
[18] = S. cerevisiae deletion strains, locus YMR263W, strain SAP30, stronger effect = lower value
[19] = S. cerevisiae deletion strains, locus YMR307W, strain GAS1, stronger effect = lower value
[20] = S. cerevisiae deletion strains, locus YNL153C, strain GIM3, stronger effect = lower value
[21] = S. cerevisiae deletion strains, locus YNL298W, strain CLA4 (second series), stronger effect = lower value
[22] = S. cerevisiae deletion strains, locus YNL322C, strain KRE1, stronger effect = lower value
[23] = S. cerevisiae deletion strains, locus YNR030W, strain Alg12, stronger effect = lower value
[24] = S. cerevisiae deletion strains, locus YPL055C, strain LGE1, stronger effect = lower value
[25] = S. cerevisiae deletion strains, locus YPL241C, strain CIN2, stronger effect = lower value
[26] = S. cerevisiae deletion strains, locus YPR135W, strain CTF4, stronger effect = lower value

Measured: normalized growth

COc1ccc(-c2c(C(=O)O)sc(SC)c2C#N)cc1
inactive: S. cerevisiae deletion strains, locus YAL013W, strain DEP1, stronger effect = lower value 0.996 | [1] 0.998 | [2] 0.989 | [3] 1.01 | [4] 1.01 | [5] 1.07 | [6] 1.01 | [7] 1.01 | S. cerevisiae deletion strains, locus YGR229C, strain SMI1, stronger effect = lower value 1 | [8] 1.01 | [9] 0.997 | [10] 0.981 | [11] 1.01 | S. cerevisiae deletion strains, locus YKL190W, strain CNB1, stronger effect = lower value 1.01 | [12] 1.03 | [13] 0.994 | [14] 1.05 | [15] 1.04 | [16] 1.02 | [17] 1 | [18] 1.04 | [19] 1.06 | [20] 0.992 | [21] 1 | [22] 1 | [23] 1.01 | [24] 1.1 | [25] 1.01 | [26] 0.964

CSc1sc(-c2ccn[nH]2)c(-c2ccccc2)c1C#N
inactive: S. cerevisiae deletion strains, locus YAR019C, strain CDC15, stronger effect = lower value 0.982 | S. cerevisiae deletion strains, locus YBL105C, strain PKC1, stronger effect = lower value 0.981 | S. cerevisiae deletion strains, locus YBR135W, strain CKS1, stronger effect = lower value 0.975 | S. cerevisiae deletion strains, locus YBR136W, strain MEC1, stronger effect = lower value 0.975 | S. cerevisiae deletion strains, locus YBR160W, strain CDC28, stronger effect = lower value 0.992 | [1] 0.941 | [2] 0.981 | S. cerevisiae deletion strains, locus YDL017W, strain CDC7, stronger effect = lower value 0.994 | S. cerevisiae deletion strains, locus YDL028C, strain MPS1, stronger effect = lower value 0.983 | [3] 0.968 and 0.962 | S. cerevisiae deletion strains, locus YDL108W, strain KIN28, stronger effect = lower value 0.977 | S. cerevisiae deletion strains, locus YDL132W, strain cdc53, stronger effect = lower value 0.972 | S. cerevisiae deletion strains, locus YDL214C, strain PRR2, stronger effect = lower value 0.997 | S. cerevisiae deletion strains, locus YDR052C, strain DBF4, stronger effect = lower value 0.989 | S. cerevisiae deletion strains, locus YDR054C, strain cdc34, stronger effect = lower value 0.988 | [5] 0.974 | S. cerevisiae deletion strains, locus YDR226W, strain ADK1, stronger effect = lower value 0.976 | S. cerevisiae deletion strains, locus YDR477W, strain SNF1, stronger effect = lower value 0.984 | S. cerevisiae deletion strains, locus YER123W, strain YCK3, stronger effect = lower value 0.976 | S. cerevisiae deletion strains, locus YER133W, strain GLC7, stronger effect = lower value 0.987 | S. cerevisiae deletion strains, locus YFL009W, strain cdc4, stronger effect = lower value 0.97 | S. cerevisiae deletion strains, locus YFL029C, strain CAK1, stronger effect = lower value 0.975 | S. cerevisiae deletion strains, locus YFR003C, strain YPI1, stronger effect = lower value 0.976 | S. cerevisiae deletion strains, locus YFR019W, strain FAB1, stronger effect = lower value 0.973 | S. cerevisiae deletion strains, locus YFR028C, strain CDC14, stronger effect = lower value 0.974 | S. cerevisiae deletion strains, locus YGR040W, strain KSS1, stronger effect = lower value 0.998 | S. cerevisiae deletion strains, locus YGR052W, strain FMP48, stronger effect = lower value 0.998 | [7] 0.941 | S. cerevisiae deletion strains, locus YGR092W, strain DBF2, stronger effect = lower value 1 | S. cerevisiae deletion strains, locus YHR079C, strain IRE1, stronger effect = lower value 1.09 | S. cerevisiae deletion strains, locus YHR082C, strain KSP1, stronger effect = lower value 1.03 | [9] 0.914 | S. cerevisiae deletion strains, locus YHR205W, strain SCH9, stronger effect = lower value 0.997 | S. cerevisiae deletion strains, locus YIL147C, strain SLN1, stronger effect = lower value 0.979 | S. cerevisiae deletion strains, locus YJL095W, strain BCK1, stronger effect = lower value 0.974 | S. cerevisiae deletion strains, locus YJL128C, strain PBS2, stronger effect = lower value 0.957 | S. cerevisiae deletion strains, locus YJL157C, strain FAR1, stronger effect = lower value 0.986 | S. cerevisiae deletion strains, locus YJR016C, strain ILV3, stronger effect = lower value 0.978 | [10] 0.969 | S. cerevisiae deletion strains, locus YJR066W, strain TOR1 (second series), stronger effect = lower value 0.92 | S. cerevisiae deletion strains, locus YJR066W, strain TOR1, stronger effect = lower value 1.04 | [11] 0.944 | S. cerevisiae deletion strains, locus YKL048C, strain ELM1, stronger effect = lower value 0.984 | S. cerevisiae deletion strains, locus YKL067W, strain YNK1, stronger effect = lower value 0.992 | S. cerevisiae deletion strains, locus YKL101W, strain HSL1, stronger effect = lower value 0.976 | S. cerevisiae deletion strains, locus YKL193C, strain SDS22, stronger effect = lower value 0.983 | S. cerevisiae deletion strains, locus YKL203C, strain TOR2, stronger effect = lower value 1.04 | [12] 0.846 | [13] 0.975 | S. cerevisiae deletion strains, locus YLR133W, strain CKI1, stronger effect = lower value 0.968 | [15] 0.991 | S. cerevisiae deletion strains, locus YLR403W, strain SFP1, stronger effect = lower value 0.982 | S. cerevisiae deletion strains, locus YML070W, strain DAK1, stronger effect = lower value 0.984 | S. cerevisiae deletion strains, locus YMR001C, strain CDC5, stronger effect = lower value 0.993 | S. cerevisiae deletion strains, locus YMR205C, strain PFK2 (second series), stronger effect = lower value 0.97 | [17] 0.955 | [18] 0.939 | S. cerevisiae deletion strains, locus YMR277W, strain FCP1, stronger effect = lower value 0.984 | S. cerevisiae deletion strains, locus YNL006W, strain LST8, stronger effect = lower value 1 | S. cerevisiae deletion strains, locus YNL020C, strain ARK1, stronger effect = lower value 0.996 | [20] 0.979 | S. cerevisiae deletion strains, locus YNL161W, strain CBK1, stronger effect = lower value 0.991 | S. cerevisiae deletion strains, locus YNL183C, strain NPR1, stronger effect = lower value 1 | S. cerevisiae deletion strains, locus YNL207W, strain RIO2, stronger effect = lower value 0.96 | S. cerevisiae deletion strains, locus YNL222W, strain SSU72, stronger effect = lower value 0.977 | S. cerevisiae deletion strains, locus YNL307C, strain MCK1 (second series), stronger effect = lower value 1.01 | [22] 0.965 | S. cerevisiae deletion strains, locus YOL078W, strain AVO1, stronger effect = lower value 0.981 | S. cerevisiae deletion strains, locus YOL136C, strain PFK27, stronger effect = lower value 0.956 | S. cerevisiae deletion strains, locus YOR061W, strain CKA2, stronger effect = lower value 0.986 | S. cerevisiae deletion strains, locus YOR119C, strain RIO1, stronger effect = lower value 1.02 | S. cerevisiae deletion strains, locus YOR231W, strain MKK1, stronger effect = lower value 0.965 | S. cerevisiae deletion strains, locus YOR329C, strain SCD5, stronger effect = lower value 0.995 | S. cerevisiae deletion strains, locus YPL031C, strain PHO85, stronger effect = lower value 0.989 | [24] 0.875 | S. cerevisiae deletion strains, locus YPL153C, strain RAD53, stronger effect = lower value 0.971 | S. cerevisiae deletion strains, locus YPL204W, strain HRR25, stronger effect = lower value 0.958 | S. cerevisiae deletion strains, locus YPL209C, strain IPL1, stronger effect = lower value 0.978 | S. cerevisiae deletion strains, locus YPL256C, strain CLN2, stronger effect = lower value 1.04 | S. cerevisiae deletion strains, locus YPR025C, strain CCL1, stronger effect = lower value 0.989 | S. cerevisiae deletion strains, locus YPR106W, strain ISR1, stronger effect = lower value 0.986 | S. cerevisiae deletion strains, locus YPR111W, strain DBF20, stronger effect = lower value 0.954 | [26] 0.69 | S. cerevisiae deletion strains, strain NNK1, stronger effect = lower value 0.966 | S. cerevisiae deletion strains, strain TSCII, stronger effect = lower value 0.984
0.599 (active) and 1.06 (inactive): [8]
active: [4] 0.732 | [6] 0.827 | [14] 0.437 | S. cerevisiae deletion strains, locus YLR113W, strain HOG1, stronger effect = lower value 0.861 | [16] 0.789 | [19] 0.508 | [21] 0.735 | [23] 0.753 | [25] 0.758 | S. cerevisiae strains, strain wild type, stronger effect = lower value 0.911
